PubChem BioAssay AID1851 (National Center for Advancing Translational Sciences (NCATS), 2009)
About 5,100 (32%) of roughly 16,000 compounds were called active. Inconclusive results (about 25%) are left out. Calls come from the whole dose curve; as a rule, active = well fitted curve in the direction sought with a large enough effect; inconclusive = small, poorly fitted or top-dose-only effect, or effect the other way; inactive = no such curve, though single readings can be large or run the other way. The list shows a part of the results.

These compounds were tested against Cytochrome P450 3A4 (Homo sapiens) (UniProt P08684) (assay: Cytochrome panel assay with activity outcomes). Details: recombinant CYP, pro-luciferin dealkylation, luminescence, p450-cyp3a4; series mostly up to 57.1 µM; activity, negative = inhibition: at the top concentration.
% is set by controls: 0 for no effect and ±100 for the full control effect.

Cytochrome P450 3A4 (Homo sapiens), sequence (P08684 whole entry, looked up): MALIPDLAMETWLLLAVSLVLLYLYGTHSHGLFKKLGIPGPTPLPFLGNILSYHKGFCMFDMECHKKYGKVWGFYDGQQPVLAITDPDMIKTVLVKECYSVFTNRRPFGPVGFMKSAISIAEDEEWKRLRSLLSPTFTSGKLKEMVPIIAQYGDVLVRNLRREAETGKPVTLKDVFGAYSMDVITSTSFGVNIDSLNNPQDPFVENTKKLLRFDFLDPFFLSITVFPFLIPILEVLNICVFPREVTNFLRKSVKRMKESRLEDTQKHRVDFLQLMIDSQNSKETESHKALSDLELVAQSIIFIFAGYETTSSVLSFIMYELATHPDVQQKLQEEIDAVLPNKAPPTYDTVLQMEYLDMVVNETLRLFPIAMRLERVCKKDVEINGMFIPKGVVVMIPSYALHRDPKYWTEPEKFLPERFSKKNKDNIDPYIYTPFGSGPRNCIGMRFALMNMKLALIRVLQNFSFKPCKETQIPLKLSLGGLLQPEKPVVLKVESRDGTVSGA

AC50, active:
O/N=C/c1cc(Cl)ccc1OCc1cccc2ccccc12 7.94 µM, Cn1c(SCc2nc3ccccc3n2CCO)nc2ccccc21 8.91 µM, COC(=O)c1cc(OC)c(OC)cc1NC(=S)N1CCCCC1 3.98 µM, CCC(c1nnnn1CC1CCCO1)N(CCN1CCOCC1)Cc1cc2cc(C)ccc2[nH]c1=O (configuration not stated) 15.8 µM, CC(C)C(NS(=O)(=O)c1cccc2nsnc12)C(=O)N1CCc2ccccc2C1 (configuration not stated) 7.08 µM, COc1ccc(CCNC(=O)c2ccccc2NC(=O)c2ccco2)cc1OC 7.08 µM, O=C(N[C@@H](c1ccccc1)[C@@H]1C[C@H]1C(=O)NCc1ccccn1)OCc1ccccc1 6.31 µM, CCn1c2ccccc2c2cc(N=C3SC(CC(=O)Nc4ccccc4)C(=O)N3C)ccc21 (configuration not stated) 5.01 µM, Cc1ccc(C)c(-c2nn(-c3cc(N4CCN(CCO)CC4)ccc3[N+](=O)[O-])c(=O)c3ccccc23)c1 12.6 µM, Fc1ccc(Nc2ncncc2-c2ccoc2)cc1 0.501 µM, COc1ccc(-n2c(=O)[nH]cc(C(=O)Nc3ccc4c(c3)OCCO4)c2=O)cc1 14.1 µM, O=C(c1sc2ccccc2c1Cl)N(Cc1ccccc1)C1CCS(=O)(=O)C1 (configuration not stated) 11.2 µM, Cc1ccc(-n2nc3ccc(NC(=O)c4ccc5c(c4)OCO5)cc3n2)cc1 8.91 µM, COc1ccc(S(=O)(=O)N2CCN(CC(=O)Nc3cccc(F)c3)CC2)cc1 7.94 µM, Cc1noc(C)c1-c1ccc2ncnc(N3CCOCC3)c2c1 31.6 µM, O=[N+]([O-])c1ccc(/C=N/n2c(COc3ccccc3)n[nH]c2=S)cc1 15.8 µM, Cc1nn(Cc2ccc(Cl)cc2)c(C)c1NC(=O)CSc1nc2c(c(C(F)(F)F)n1)CCc1ccccc1-2 3.16 µM, CN(Cc1ccco1)c1ncnc2ccc(-c3ccccc3C(F)(F)F)cc12 15.8 µM, CCOc1ccc(C(=O)Cc2cc(OC)c(OC)cc2[N+](=O)[O-])cc1 7.94 µM, COc1ccccc1CNc1ncncc1-c1ccc(C(=O)N(C)C)cc1 2.51 µM, O=c1c([N+](=O)[O-])cc(C(F)(F)F)cn1Cc1c(Cl)cccc1Cl 14.1 µM, Clc1ccc(CSCCc2ccncc2)cc1Cl 1 µM, O=C(c1ccc(C(F)(F)F)cc1)c1c[nH]c(C(=O)NCCCn2ccnc2)c1 1 µM, CC[C@]1(O)C[C@H]2CN(CCc3c([nH]c4ccccc34)[C@](C(=O)OC)(c3cc4c(cc3OC)N(C=O)[C@H]3[C@@](O)(C(=O)OC)[C@H](OC(C)=O)[C@@]5(CC)C=CCN6CC[C@]43[C@H]65)C2)C1 3.98 µM, c1ccc(CNc2ccnc(-c3ccoc3)n2)cc1 10 µM, Cc1ccc(-n2nnnc2C(=Cc2ccc(N(C)C)cc2)c2nnnn2-c2ccc(C)cc2)cc1 3.16 µM, O=C(O)c1ccccc1C(=O)NNc1ccc(F)cc1 11.2 µM

activity, negative = inhibition, inactive:
CC(=O)Nc1ccc(C(=O)NNC(=O)CCc2ccccc2)cc1 4.97%, CC(C)(C)c1ccc(C(=O)N2CCC(C(=O)NCCC3=CCCCC3)CC2)cc1 -5.78% [at 2.29 µM], NS(=O)(=O)c1ccc(N=Nc2ccc(O)c(C(=O)O)c2)cc1 -11.8% [at 11.4 µM], Cc1cccc(NC(=O)C2(c3ccc([N+](=O)[O-])cc3)CCCC2)c1 -2.71% [at 2.29 µM], COC(=O)c1cc(/C=C/c2ccccc2)on1 -3.05% [at 2.29 µM], CCCCNC(=O)C1CC(=O)N(CCC(C)C)C1 (configuration not stated) 0.276% [at 11.4 µM], C/C(=N\[N+](C)(C)C)c1ccc(C)c(C)c1 -5.81% [at 11.4 µM], O=C(Nc1cccc(F)c1)N1CCC2(CC1)CCN(C(=O)c1csnn1)CC2 -2.16%, O=C(O)C1CCCCC1C(=O)Nc1ccccc1Cl (configuration not stated) 2.92%, COc1ccc(C(=O)COC(=O)c2ccc(NC(=O)c3ccccc3)cc2)cc1 7.44%, O=C(NCCCN1CCN(C2CCCCC2)CC1)Nc1ccccc1C(F)(F)F -2.67%, CSc1nc(Oc2ccc(=O)[nH]n2)nc(N(C)C)n1 -5.03%, Cc1ccc(CS(=O)(=O)CCC(=O)N2CCOCC2)cc1 -2.96%, COCCCNC(=O)C1CCC(=O)N1Cc1ccccc1Cl (configuration not stated) -20.1% [at 11.4 µM], Cn1cccc1C(=O)N1CCC2(CCN(C(=O)Nc3cccc(F)c3)CC2)CC1 21.8%, CCN1CCN(CCCNC(=O)c2cc3cc4ccc(OC)cc4nc3o2)CC1 -17.8%, COC(=O)c1ccc(C#CC(NP(=O)(c2ccccc2)c2ccccc2)c2ccccc2)cc1 (configuration not stated) -25.5%, Cc1noc(C)c1-c1cc(NCc2ccccc2)ncn1 -7.55%, COCCn1c(=O)c(-c2cccc(C#N)c2)nc2cnc(N3CCN(C)CC3)nc21 10.2%, Cc1cccc(N2CCN(CC(=O)Nc3ccc(-n4cnnn4)cc3)CC2)c1C -1.5%, Cn1c(=O)n(C)c2cc(S(=O)(=O)O)ccc21 -5.49%, Cc1nc2c(O)cccc2c(=O)[nH]1 -15.4%, O=C(O)C(=O)/C=C(\O)c1ccc(Br)cc1 -7.81% [at 11.4 µM], C=CCn1c(=O)c2c(nc(-c3ccc(S(=O)(=O)O)cc3)n2C)n(C)c1=O 2.84%, COc1cccc2cc(NC(=O)C3CCCCC3)c(=O)oc12 -11.8%, Cc1c(NC(=O)C(Sc2ccccc2)c2ccccc2)cccc1[N+](=O)[O-] (configuration not stated) -28.3% [at 2.29 µM], C[C@@]1(C(NC(=O)Cc2ccc(C(F)(F)F)cc2)c2ccc(-c3ccccc3)cc2)C[C@H]1C1CCCCC1 (some centres not stated) -18.1%, CC[C@](N)(C(=O)O)C(C)C -7.26% [at 11.4 µM], COC(=O)c1ccc(N2CCN(CC(=O)c3ccc(-c4ccccc4)cc3)CC2)c([N+](=O)[O-])c1 15.7% [at 2.29 µM], COC(=O)/C=C\c1cc(O)ccc1O -17%, CN1CCN(c2ccnc(-c3ccoc3)n2)CC1 -2.76%, Cc1ccc(S(=O)(=O)Oc2cc(S(=O)(=O)O)cc3cc(S(=O)(=O)O)cc(N)c23)cc1 0.193% [at 11.4 µM], c1ccc(NCCSc2nc3ccccc3s2)cc1 -25.9% [at 11.4 µM], O=C(N1CCOCC1)N1CCN(c2ccccc2)CC1 -14.3% [at 11.4 µM], CCc1ccc(OCC(=O)Nc2ccc(-c3nc4ccccc4o3)c(O)c2)cc1 -2.69%
